# Measurements reported in the supplement of paper PMC4466140.
# What was measured:
# Assay in all cases: SPOT peptide array binding signal intensity (averaged, normalized) (arbitrary units (background-subtracted, floor 0; scale differs between SH3 domains)); higher = stronger binding of the SH3 domain to the peptide
# [1] = target: AgAbp1
# Procedure, shortened: (§1)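 Binding signal is given in arbitrary units that differ between domains and is the normalized, background-subtracted spot intensity averaged across replicates. Each GST-SH3 fusion from one of four yeast species was made in E. coli BL21(DE3), purified on glutathione Sepharose and incubated at 10 μg/ml overnight at 4°C on cellulose-bound synthetic 15-mer peptides in which cysteines were replaced by serines. Detection used anti-GST antibody, an HRP anti-mouse secondary and luminol, followed by imaging and Genespotter quantification.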
# [2] = target: AgBbc1
# Procedure, shortened: as §1
# [3] = target: AgBem1-D1
# Procedure, shortened: as §1
# [4] = target: AgBzz1-D1
# Procedure, shortened: as §1
# [5] = target: AgBzz1-D2
# Procedure, shortened: as §1
# [6] = target: AgCyk3
# Procedure, shortened: as §1
# [7] = target: AgFus1
# Procedure, shortened: as §1
# [8] = target: AgHof1
# Procedure, shortened: as §1
# [9] = target: AgHse1
# Procedure, shortened: as §1
# [10] = target: AgLsb1
# Procedure, shortened: as §1
# [11] = target: AgLsb4
# Procedure, shortened: as §1
# [12] = target: AgMyo5
# Procedure, shortened: as §1
# [13] = target: AgNbp2
# Procedure, shortened: as §1
# [14] = target: AgRvs167
# Procedure, shortened: as §1
# [15] = target: AgSho1
# Procedure, shortened: as §1
# [16] = target: AgSla1-D1-D2
# Procedure, shortened: as §1
# [17] = target: AgSla1-D3
# Procedure, shortened: as §1
# [18] = target: CaAbp1-D1
# Procedure, shortened: as §1
# [19] = target: CaAbp1-D2
# Procedure, shortened: as §1
# [20] = target: CaBbc1
# Procedure, shortened: as §1
# [21] = target: CaBem1-D1
# Procedure, shortened: as §1
# [22] = target: CaBzz1-D1
# Procedure, shortened: as §1
# [23] = target: CaBzz1-D2
# Procedure, shortened: as §1
# [24] = target: CaCyk3
# Procedure, shortened: as §1
# [25] = target: CaFus1
# Procedure, shortened: as §1
# [26] = target: CaHof1
# Procedure, shortened: as §1
# [27] = target: CaHse1
# Procedure, shortened: as §1
# [28] = target: CaLsb1
# Procedure, shortened: as §1
# [29] = target: CaLsb4
# Procedure, shortened: as §1
# [30] = target: CaMyo5
# Procedure, shortened: as §1
# [31] = target: CaNbp2
# Procedure, shortened: as §1
# [32] = target: CaRvs167
# Procedure, shortened: as §1
# [33] = target: CaRvs167-3
# Procedure, shortened: as §1
# [34] = target: CaSho1
# Procedure, shortened: as §1
# [35] = target: CaSla1-D1-D2
# Procedure, shortened: as §1
# [36] = target: CaSla1-D3
# Procedure, shortened: as §1
# [37] = target: ScAbp1
# Procedure, shortened: as §1
# [38] = target: ScBbc1
# Procedure, shortened: as §1
# [39] = target: ScBem1-D1
# Procedure, shortened: as §1
# [40] = target: ScBzz1-D1
# Procedure, shortened: as §1
# [41] = target: ScBzz1-D2
# Procedure, shortened: as §1
# [42] = target: ScCyk3
# Procedure, shortened: as §1
# [43] = target: ScFus1
# Procedure, shortened: as §1
# [44] = target: ScHof1
# Procedure, shortened: as §1
# [45] = target: ScHse1
# Procedure, shortened: as §1
# [46] = target: ScLsb1
# Procedure, shortened: as §1
# [47] = target: ScLsb2
# Procedure, shortened: as §1
# [48] = target: ScLsb3
# Procedure, shortened: as §1
# [49] = target: ScLsb4
# Procedure, shortened: as §1
# [50] = target: ScMyo3
# Procedure, shortened: as §1
# [51] = target: ScMyo5
# Procedure, shortened: as §1
# [52] = target: ScNbp2
# Procedure, shortened: as §1
# [53] = target: ScPex13
# Procedure, shortened: as §1
# [54] = target: ScRvs167
# Procedure, shortened: as §1
# [55] = target: ScSho1
# Procedure, shortened: as §1
# [56] = target: ScSla1-D1-D2
# Procedure, shortened: as §1
# [57] = target: ScSla1-D3
# Procedure, shortened: as §1
# [58] = target: SpAbp1-D1
# Procedure, shortened: as §1
# [59] = target: SpBbc1
# Procedure, shortened: as §1
# [60] = target: SpBzz1-D1
# Procedure, shortened: as §1
# [61] = target: SpBzz1-D2
# Procedure, shortened: as §1
# [62] = target: SpCyk3
# Procedure, shortened: as §1
# [63] = target: SpHof1
# Procedure, shortened: as §1
# [64] = target: SpHof1-2
# Procedure, shortened: as §1
# [65] = target: SpHof1-3
# Procedure, shortened: as §1
# [66] = target: SpHse1
# Procedure, shortened: as §1
# [67] = target: SpLsb1
# Procedure, shortened: as §1
# [68] = target: SpLsb4
# Procedure, shortened: as §1
# [69] = target: SpMyo1
# Procedure, shortened: as §1
# [70] = target: SpNbp2
# Procedure, shortened: as §1
# [71] = target: SpPex13
# Procedure, shortened: as §1
# [72] = target: SpRvs167
# Procedure, shortened: as §1
# [73] = target: SpSla1-D1-D2
# Procedure, shortened: as §1
# [74] = target: SpSla1-D3
# Procedure, shortened: as §1
binder,measurement,setting,value
TKRKRPARLIFYDSK,SPOT peptide array binding signal intensity,[1],113
same,SPOT peptide array binding signal intensity,[2],40.2
same,SPOT peptide array binding signal intensity,[3],82
same,SPOT peptide array binding signal intensity,[4],26
same,SPOT peptide array binding signal intensity,[5],20
same,SPOT peptide array binding signal intensity,[6],13.5
same,SPOT peptide array binding signal intensity,[7],436
same,SPOT peptide array binding signal intensity,[8],20.5
same,SPOT peptide array binding signal intensity,[9],696
same,SPOT peptide array binding signal intensity,[10],3.5
same,SPOT peptide array binding signal intensity,[11],122
same,SPOT peptide array binding signal intensity,[12],≤ 0
same,SPOT peptide array binding signal intensity,[13],236
same,SPOT peptide array binding signal intensity,[14],3.67
same,SPOT peptide array binding signal intensity,[15],94.5
same,SPOT peptide array binding signal intensity,[16],1050
same,SPOT peptide array binding signal intensity,[17],1.25
same,SPOT peptide array binding signal intensity,[18],717
same,SPOT peptide array binding signal intensity,[19],662
same,SPOT peptide array binding signal intensity,[20],66.5
same,SPOT peptide array binding signal intensity,[21],16
same,SPOT peptide array binding signal intensity,[22],108
same,SPOT peptide array binding signal intensity,[23],40.2
same,SPOT peptide array binding signal intensity,[24],119
same,SPOT peptide array binding signal intensity,[25],876
same,SPOT peptide array binding signal intensity,[26],1.5
same,SPOT peptide array binding signal intensity,[27],36.8
same,SPOT peptide array binding signal intensity,[28],1.5
same,SPOT peptide array binding signal intensity,[29],85
same,SPOT peptide array binding signal intensity,[30],3.5
same,SPOT peptide array binding signal intensity,[31],450
same,SPOT peptide array binding signal intensity,[32],19.8
same,SPOT peptide array binding signal intensity,[33],240
same,SPOT peptide array binding signal intensity,[34],605
same,SPOT peptide array binding signal intensity,[35],1
same,SPOT peptide array binding signal intensity,[36],25
same,SPOT peptide array binding signal intensity,[37],26
same,SPOT peptide array binding signal intensity,[38],22
same,SPOT peptide array binding signal intensity,[39],22.5
same,SPOT peptide array binding signal intensity,[40],12
same,SPOT peptide array binding signal intensity,[41],22
same,SPOT peptide array binding signal intensity,[42],62
same,SPOT peptide array binding signal intensity,[43],354
same,SPOT peptide array binding signal intensity,[44],0.5
same,SPOT peptide array binding signal intensity,[45],1060
same,SPOT peptide array binding signal intensity,[46],5.5
same,SPOT peptide array binding signal intensity,[47],5
same,SPOT peptide array binding signal intensity,[48],239
same,SPOT peptide array binding signal intensity,[49],13
same,SPOT peptide array binding signal intensity,[50],2.5
same,SPOT peptide array binding signal intensity,[51],3
same,SPOT peptide array binding signal intensity,[52],975
same,SPOT peptide array binding signal intensity,[53],3.5
same,SPOT peptide array binding signal intensity,[54],23.8
same,SPOT peptide array binding signal intensity,[55],382
same,SPOT peptide array binding signal intensity,[56],198
same,SPOT peptide array binding signal intensity,[57],13.2
same,SPOT peptide array binding signal intensity,[58],190
same,SPOT peptide array binding signal intensity,[59],3
same,SPOT peptide array binding signal intensity,[60],77.5
same,SPOT peptide array binding signal intensity,[61],0.75
same,SPOT peptide array binding signal intensity,[62],8
same,SPOT peptide array binding signal intensity,[63],172
same,SPOT peptide array binding signal intensity,[64],27.5
same,SPOT peptide array binding signal intensity,[65],380
same,SPOT peptide array binding signal intensity,[66],299
same,SPOT peptide array binding signal intensity,[67],4
same,SPOT peptide array binding signal intensity,[68],205
same,SPOT peptide array binding signal intensity,[69],4.25
same,SPOT peptide array binding signal intensity,[70],584
same,SPOT peptide array binding signal intensity,[71],11
same,SPOT peptide array binding signal intensity,[72],4.33
same,SPOT peptide array binding signal intensity,[73],4
same,SPOT peptide array binding signal intensity,[74],7
FSRRQSMDIPSKNRN,SPOT peptide array binding signal intensity,[61],16.8
same,SPOT peptide array binding signal intensity,[62],4
same,SPOT peptide array binding signal intensity,[63],43.8
same,SPOT peptide array binding signal intensity,[64],98
same,SPOT peptide array binding signal intensity,[65],193
same,SPOT peptide array binding signal intensity,[66],784
same,SPOT peptide array binding signal intensity,[67],15
same,SPOT peptide array binding signal intensity,[68],290
same,SPOT peptide array binding signal intensity,[69],32.5
same,SPOT peptide array binding signal intensity,[70],400
same,SPOT peptide array binding signal intensity,[71],157
same,SPOT peptide array binding signal intensity,[72],34.5
same,SPOT peptide array binding signal intensity,[73],30.5
same,SPOT peptide array binding signal intensity,[74],279
